Laboratory results: PMC5540273 (PLoS ONE, 2017)

These compounds were tested on MUSK. Details: concentration: 1 μM, replicates: in singlicate; n = 1.
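Note: KINOMEscan kinase panel screen.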

SMILES | %Inh
Fc1cc(Cl)ccc1Nc1ccnc2cc(-c3ccc(CN4CCOCC4)o3)ccc12 [GW560109] | 0%
COc1cc(Nc2ccnc3cc(-c4ccncc4)ccc23)cc(OC)c1OC.Cl [GW494610] | 10%
Cc1ccc(O)cc1Nc1ccnc2cc(-c3ccc(CN4CCCCC4)o3)ccc12 [GW557777] | 3%
Nc1ncc(-c2ccc3nccc(-c4ccncc4)c3c2)cc1S(=O)(=O)N1CCCCC1 [GSK1693850] | 0%
COc1ccc(C)c(Nc2ccnc(Nc3ccc(-c4cnc[nH]4)cc3)n2)c1.Cl [GW784041] | 0%
Fc1cc(Cl)ccc1Nc1ccnc2cc(-c3ccc(CN4CCSCC4)o3)ccc12 [GW560106] | 0%
Cc1ccc(NC(=O)c2ccnc(N3CCCCC3)c2)cc1-c1ccc(C(=O)NCC2CC2)cc1 [GW775610] | 0%
CCOc1nccc(-c2c(-c3ccc(F)cc3)ncn2C2CCNCC2)n1 [SB-249175] | 0%
O=C(O)C(F)(F)F.O=c1[nH]ccc2nc(N[C@@H]3CCNC3)nc(Nc3ccc4c(c3)S(=O)(=O)CC4)c12 [GSK2181306] | 0%
c1ccc(Oc2ccc(Nc3ccnc4cc(-c5ccc(CN6CCCCC6)o5)ccc34)cc2)nc1 [GW567143] | 24%
Cc1ccc(C)c(NC(=O)Nc2ccc(C)c(-c3ccc(C(=O)Nc4ccncc4)cc3)c2)c1 [GSK1398473] | 0%
Cn1cc(-c2cnc(N)c3c(-c4ccc5c(c4)CCN5C(=O)Cc4ccccc4)csc23)cn1 [GSK2593074] | 24%
